Holding throughout (experiment): NCI-60 one-dose screen, 48 h (100 = growth as untreated, 0 = no growth, -100 = all killed)
Holding throughout (conditions): 10 µM unless noted

Assay [1] has as its system HCT-15 colon.
The subject of assay [2] is HT29 colon.
For assay [3], the system named is SNB-75 CNS.
The subject of assay [4] is SNB-19 CNS.
The test system of assay [5] is U251 CNS.
For assay [6], the system named is PC-3 prostate.
Assay [7] concerns SK-MEL-5 melanoma.
In assay [8] the test system is UACC-62 melanoma.
The subject of assay [9] is LOX IMVI melanoma.
Assay [10] has as its system SK-MEL-28 melanoma.
Assay [11] has as its system SK-MEL-2 melanoma.
Assay [12] has as its system EKVX NSCLC.
For assay [13], the system named is SN12C renal.
In assay [14] the test system is UO-31 renal.
Assay [15] deals with TK-10 renal.
Assay [16] deals with ACHN renal.
Assay [17] deals with CAKI-1 renal.
Assay [18] concerns A498 renal.
For assay [19], the system named is CCRF-CEM leukemia.
Assay [20] concerns MOLT-4 leukemia.

About 83,000 compounds went through this panel and 20% of them were active in at least one assay; those are over-represented in the sample as a whole.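 Interpretation: 100, growth as untreated; towards 0, rising growth inhibition; 0, no net growth; 0 to -100, cell death. Compounds scoring below 10 were considered active.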 Values without a mark were called inactive. Calls of active or inactive are those of the source.

Consider `COc1ccc(-c2ccc(-c3ccc(C(=N)N)o3)o2)cc1`, for which the growth in assay [1] was -7.49% (active); in assay [2], -9.08% (active); in assay [3], 43.6%; in assay [4], 15.5%; in assay [5] it was -29.3% (active); in assay [6] it was 25.5%. Also, the growth is 25.6% in [7]; -61.1% (active) in assay [8]; -58.1% (active) in [9]; 71.1% in [10]; 54% in assay [11]; 58.4% in assay [12]. The growth is -23.9% (active) in [13]; 45.5% in [14]; 61.9% in assay [15]; 41.6% in assay [16]; 34.4% in assay [17]; 9.73% (active) in assay [18]. The growth in assay [19] is 5.45% (active); in [20] it was 27.7%.

Regarding `O=[N+]([O-])c1ccc(N/N=C\c2cc(Cl)ccc2O)nc1`, the growth in assay [1] is 26%; in assay [2], 50.9%; in assay [3] it was 70.1%; in assay [4], 44.8%; in assay [5], 33%; in assay [6] it was 24.5%. Also, the growth was 4.09% (active) in [7]; 11.2% in [8]; 22.6% in assay [9]; 55.3% in assay [10]; 44.3% in [11]; 31% in assay [12]. Moreover, the growth in assay [13] is 39.3%; in assay [14] it was 8.96% (active); in [15] it was 107%; in assay [16], 17.6%; in [17], -14.1% (active); in assay [18], 106%. Further, the growth is 19.1% in [19] and 13.8% in assay [20].

With `CN(C)c1ccc(/C=N/NC(=O)CSc2nc3sc4c(c3c(=O)n2-c2ccccc2)CCCCC4)cc1`, the growth in assay [1] is 43.8%; in assay [2], 45.8%; in [3] it was -2.33% (active); in assay [4] it was 48.8%; in [5], 5.23% (active); in assay [6], -23.4% (active). The growth is 46.2% in assay [7]; 8.03% (active) in [8]; 37.1% in [9]; 47.4% in assay [10]; 78.6% in assay [11]; 47% in assay [12]. Also, the growth in [13] was 55.5%; in assay [14], 77.8%; in assay [15], 64.9%; in assay [16], 24.6%; in [17] it was 8.87% (active); in assay [18], 34.8%. The values for the growth in assay [19] and in assay [20] were 70.9% and 71.8%, respectively.

On to `CNC1=C([N+](=O)[O-])C(c2ccc(OC)cc2)C(C#N)=C(c2ccc[nH]2)O1` (stereo not given), for which the growth in assay [1] was 106%; in assay [2], 107%; in [3], 88.6%; in [4], 97%; in [5], 101%; in assay [6], 97.1%. Besides, the growth in assay [7] is 98.2%; in [8], 91.8%; in assay [9], 99%; in [10] it was 108%; in assay [11] it was 108%; in [12], 99.7%. Besides, the growth was 97.1% in [13]; 89.3% in assay [14]; 117% in [15]; 105% in [16]; 92.6% in [17]; 96.8% in assay [18]. The growth in assay [19] is 43.1%; in [20], 108%.

With `C(CCCSC1=NCCN1)CCSC1=NCCN1`, the growth in assay [1] was 102%; in assay [2] it was 95%; in [3] it was 91.4%; in assay [4], 114%; in assay [5], 98.2%; in assay [6], 64.7%. In addition, the growth in [7] was 107%; in assay [8], 107%; in [9], 99.1%; in [10] it was 113%; in assay [11] it was 122%; in [12], 109%. In addition, the growth in [13] was 103%; in assay [14] it was 80.3%; in [15] it was 122%; in [16], 100%; in assay [17], 101%; in [18], 103%. Also, the growth in [19] was 101%; in assay [20], 102%.

Regarding `[2H]C([2H])([2H])Oc1ccc(/C=C/C(=O)/C=C(/C=C/c2ccc(OC([2H])([2H])[2H])c(OC([2H])([2H])[2H])c2OC([2H])([2H])[2H])OB(F)F)c(OC([2H])([2H])[2H])c1OC([2H])([2H])[2H]`, the growth in assay [1] was 39.6%; in assay [2] it was 38.5%; in [3], 57.1%; in assay [4], 83%; in assay [5] it was 47.7%; in [6], 67.6%. The growth was 92.4% in assay [7]; 56.5% in [8]; 13.2% in [9]; 73.3% in [10]; 94.9% in assay [11]; 88.7% in assay [12]. Besides, the growth in assay [13] was 56.7%; in assay [14], 38.8%; in assay [15], 74.2%; in assay [16], 14.4%; in [17], 48.6%; in [18] it was 107%. Further, the growth in assay [19] is -2.51% (active); in assay [20], 23.8%.

On to `O=C(Nc1ncc(Cc2ccc(Cl)cc2)s1)C1=NCCCCN1`, for which the growth in assay [1] was 98.9%; in assay [2] it was 102%; in [3], 102%; in assay [4], 106%; in [5], 106%; in assay [6], 101%. The growth in [7] is 99.8%; in assay [8], 97.7%; in assay [9], 98.7%; in assay [10], 108%; in [11] it was 110%; in assay [12], 106%. The growth is 106% in assay [13]; 84.3% in assay [14]; 108% in assay [15]; 109% in [16]; 90.5% in [17]; 112% in assay [18]. Further, the growth in [19] is 101%; in assay [20], 99.4%.

Source of the values: PubChem BioAssay (NCI).
